Values joined by “and” are separate entries in the source; they are usually repeats but may differ in a detail not shown here. Equal values may be shown once. In all, about 310,000 compounds went through this assay and about 17,000 (5.5%) were called active. Inconclusive results (about 11%) are left out. The call rests on the fitted dose curve; in most records, active means well fitted inhibition curve with a large enough effect; inconclusive means small, poorly fitted or top-dose-only effect, or effect the other way; inactive means no such curve, though single readings can be large or run the other way. The full list was thinned out, with actives kept by preference. Some structures have more than one record in an assay (separate samples or runs), and their calls can disagree.
On the % scale 0 is the no-effect control and ±100 the full control effect; potency means the concentration at half of the fitted maximal effect.

Chain of Nuclear receptor ROR-gamma (Mus musculus) (P51450 whole entry, looked up, the tested form may be a part): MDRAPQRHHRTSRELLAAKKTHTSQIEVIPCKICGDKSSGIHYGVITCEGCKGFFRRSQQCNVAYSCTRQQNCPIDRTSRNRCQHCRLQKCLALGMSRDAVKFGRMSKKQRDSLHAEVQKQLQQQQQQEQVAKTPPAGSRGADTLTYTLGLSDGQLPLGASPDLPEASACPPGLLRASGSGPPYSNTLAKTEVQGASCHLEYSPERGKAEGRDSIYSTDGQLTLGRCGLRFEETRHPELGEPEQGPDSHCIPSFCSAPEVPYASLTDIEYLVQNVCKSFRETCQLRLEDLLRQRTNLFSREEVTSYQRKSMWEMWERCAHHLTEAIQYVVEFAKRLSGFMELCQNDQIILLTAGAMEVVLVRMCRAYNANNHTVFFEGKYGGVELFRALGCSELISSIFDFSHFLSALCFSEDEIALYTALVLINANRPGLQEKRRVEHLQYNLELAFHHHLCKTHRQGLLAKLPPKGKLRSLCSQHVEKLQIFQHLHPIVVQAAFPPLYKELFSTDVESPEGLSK

The assay concerns the target Nuclear receptor ROR-gamma (Mus musculus) (UniProt P51450). As to the kind of experiment: qHTS for inhibitors of ROR gamma transcriptional activity. Further: nearly all actives have a fitted effect of over 60% in size. The conditions noted are these: Drosophila S2 Gal4-RORgamma UAS-luciferase reporter, 20 h; series mostly up to 53.6 µM; activity change, negative = inhibition: at the top concentration. The source says:
NIH Molecular Libraries Probe Production Network [MLPCN] NIH Chemical Genomics Center [NCGC] MLPCN Grant: R03 DA026211-01 Assay Provider: Dan Littman, New York University Assay Overview: The retinoic acid-related orphan receptor (ROR) gamma is a transcription factor that has a central role in the differentiation of Th17 cells, a subset of T helper cells that secrete the inflammatory cytokines IL-17, IL-17F, and IL-22. Th17 cells have been implicated in graft versus host disease, autoimmune disease and asthma. ROR gamma is induced in naive T helper cells in the presence of TGF-beta combined with IL-6, IL-21, or IL-23, and thereafter directs the expression of the Th17 lineage cytokines. To study the mechanism of action of ROR gamma, an insect cell-based assay was screened. This Drosophila Schneider cell line was stably transfected with two vectors: a gene expressing a fusion of the Gal4 DNA binding domain and ROR gamma transactivation domain under the control of the metallothionine promoter and a Photinus luciferase reporter regulated by the Gal4 binding site enhancer, UAS. […] Small molecule inhibitors of ROR gamma activity are detected by a decrease in luciferase reporter activity.
Assay Protocol Summary: For screening, 600 cells in 4 uL/well were dispensed into white solid 1536-well plates (Grenier) using a solenoid-based dispenser. Following transfer of 23 nL compound or DMSO vehicle by a pin tool, the plates were incubated 1 hr at ambient temperature, and 1 uL/well copper sulfate (700 uM final concentration) was added. The plates were centrifuged 15 s at 1000 RPM and incubated 20 hr at ambient temperature. After addition of 1.5 uL Photinus luciferase detection reagent, the plates were incubated 10 min at ambient temperature and then read by an ViewLux (Perkin Elmer) to detect luminescence. Keywords: NIH Roadmap, MLPCN, MLI, MLSMR, qHTS, NCGC, qHTS, nuclear hormone receptor, retinoic acid-related orphan receptor, ROR gamma
On the technique in general: Quantitative high-throughput screening tests each substance at several concentrations.
On to `CNCC[C@H](Oc1ccc(C(F)(F)F)cc1)c1ccccc1`, for which the “activity change, negative = inhibition” value was 23.7% [at 16.9 µM] (inactive).

`O=C1C2CCN(CC2)C1(CO)CO`: the Potency result was “inactive and 25.1 µM (active)”.

Regarding `ClCCBr`, the “activity change, negative = inhibition” value is 14.1% (inactive).

As to `CCN1C[C@]2(C)CC[C@H](O)[C@@]34[C@@H]5CC6[C@@H](OC)C[C@@](O)([C@@H]5[C@@H]6O)[C@H](C[C@@H]23)[C@H]14`, the “activity change, negative = inhibition” value was 23.8% [at 16.9 µM] (inactive).

As to `CN1C2CC3CC1C(O3)C2O` (stereo not given), the “activity change, negative = inhibition” value was 6.14% (inactive).

In the case of `CC(Cl)Cl`, the “activity change, negative = inhibition” value is 4.6% (inactive).

For `N[C@H](C(=O)O)c1cc(=O)[nH]o1`, the “activity change, negative = inhibition” value was -0.853% (inactive).

On to `Cn1c(O)c(C=NCCN2CCNCC2)c(=O)n(C)c1=O`, for which the “activity change, negative = inhibition” value was 21% (inactive).

`C[C@]12O[C@H](C[C@@]1(O)C(=O)O)n1c3ccccc3c3c4c(c5c6ccccc6n2c5c31)CNC4=O`: the “activity change, negative = inhibition” value is 13.2% (inactive).

For `COc1ccc(CN2CCN(c3ccccc3F)CC2)c(OC)c1`, the “activity change, negative = inhibition” value was 9% (inactive).

With `CCOc1ccc(-c2cc(C)[n+](CCN(CC)CC)c(-c3ccc(OCC)cc3)c2)cc1`, the “activity change, negative = inhibition” value was -64.7% (inactive).

For the compound `CCCCC(=O)N/N=C/c1c(O)n(-c2ccccc2)c(=O)[nH]c1=O`, the “activity change, negative = inhibition” value is -21.3% (inactive).

Take `CC(=O)[O][Sn]([c]1ccccc1)([c]1ccccc1)[c]1ccccc1`: the Potency was 0.891 µM (active).

For `CC(C)(Cc1c[nH]c2ccc(Cl)cc12)NCCOc1ccccc1OCC1CC1`, the Potency is 12.6 µM (active).

`CCCCn1c(=O)c(C(=O)Nc2ccccc2Cl)c(O)c2ccccc21`: the “activity change, negative = inhibition” value was 1.37% [at 1.91 µM] (inactive).

`C[C@@]12CC[C@H]3[C@@H](CC[C@]4(O)C[C@H](O)CC[C@@]34C=O)[C@]1(O)CC[C@@H]2C1=CC(=O)OC1`: the “activity change, negative = inhibition” value was 15.8% [at 16.9 µM] (inactive).

As for `COc1cccc(C(=O)N2C[C@H]3C[C@@H](C2)c2cccc(=O)n2C3)c1`, the “activity change, negative = inhibition” value was -18.3% (inactive).

As for `COc1cc(-n2c(=S)[nH]c3ccc(C)cc3c2=O)c(Cl)cc1Cl`, the Potency was 2.51 µM (active).

As to `CCC(=NCCc1ccccc1)c1c(O)n(C2CCCCC2)c(=O)[nH]c1=O`, the Potency result is “inactive”.

On to `CCCCC(=O)N/N=C/c1c(O)n(CCC2=CCCCC2)c(=O)[nH]c1=O`, for which the “activity change, negative = inhibition” value was -37.8% (inactive).

With `C[C@@H]1C[C@H]2CC[C@H](O2)[C@H](C)C(=O)O[C@@H](C)C[C@@H]2CC[C@@H](O2)[C@@H](C)C(=O)O[C@H](C)C[C@H]2CC[C@H](O2)[C@H](C)C(=O)O[C@@H](C)C[C@@H]2CC[C@@H](O2)[C@@H](C)C(=O)O1`, the Potency was 0.891 µM (active).

For the compound `C[C@@]12CCC3C(CC[C@@H]4CC(O)CC[C@@]34C)C1CCC2O` (stereo not given in full), the “activity change, negative = inhibition” value is -4.73% (inactive).

As for `CC(C)(C)c1ccc(CN2C(=O)CN=C(c3ccccc3)c3ccccc32)cc1`, the “activity change, negative = inhibition” value was 24.6% (inactive).

Take `C=CCSSCC=C`: the “activity change, negative = inhibition” value is -7.73% (inactive).

Consider `COc1ccccc1-c1[se]c2ccccc2c1I`, for which the “activity change, negative = inhibition” value is 17.7% (inactive).

Turning to `Cn1c(O)c(C=NCCCC(=O)O)c(=O)n(C)c1=O`, the “activity change, negative = inhibition” value was 11.3% (inactive).

In the case of `c1ccc(CCCCN2CCC(c3ccccc3)CC2)cc1`, the “activity change, negative = inhibition” value was -10.4% (inactive).

On to `ClC(Cl)=C(Cl)C(Cl)=C(Cl)Cl`, for which the Potency result is “inactive”.

As for `BrC1C(Br)C(Br)C(Br)C(Br)C1Br` (stereo not given), the Potency was 5.01 µM (active).

As to `COC(=O)c1ccc2[se]c(CC3CCCCC3)c(I)c2c1`, the “activity change, negative = inhibition” value was 14.9% (inactive).

In the case of `CC(=O)OC1C2CCC3C1(CC(O)[C@@]1(O)[C@@H](CC(O)C1(C)C)[C@]3(C)O)C[C@@]2(C)O` (stereo not given in full), the “activity change, negative = inhibition” value is 23.2% (inactive).

Regarding `O=C1CCc2cccc3c2N1CC3`, the “activity change, negative = inhibition” value was -10.2% (inactive).

With `CCCCCn1c(=O)c(C(=O)NCc2ccccn2)c(O)c2ccccc21`, the Potency was 5.01 µM (active).

With `CN1CCN(c2cc(N3CCNCC3)ccc2[N+](=O)[O-])CC1`, the “activity change, negative = inhibition” value was 15% (inactive).

As for `COc1cccc(-c2nc3ccc(N4CCN(C)CC4)cc3[nH]2)c1`, the Potency is 1.12 µM (active).

For the compound `c1csc(CN2CC3(CCNCC3)C2)n1`, the “activity change, negative = inhibition” value is -0.669% (inactive).

On to `CN1CCN(C(=O)O[C@@H]2c3nccnc3C(=O)N2c2ccc(Cl)cn2)CC1`, for which the “activity change, negative = inhibition” value is -16.6% (inactive).

For the compound `Clc1ccc([C@@H]2C[C@H]3CC[C@@H]2N3)cn1`, the “activity change, negative = inhibition” value was 24.9% (inactive).

On to `Nc1ccc(-c2ccc(N)c(N)c2)cc1N`, for which the “activity change, negative = inhibition” value is 12.8% (inactive).

On to `O=C(O)c1ccccc1NC(=O)C1C2CCC(O2)C1C(=O)O` (stereo not given), for which the “activity change, negative = inhibition” value is -10.6% (inactive).

As for `CC[C@]1(O)C(=O)OCc2c1cc1n(c2=O)Cc2cc3ccccc3nc2-1`, the “activity change, negative = inhibition” value was -21.8% (inactive).

For `O=C(NC(=S)N1C[C@H]2C[C@H](C1)c1cccc(=O)n1C2)c1ccc(F)cc1`, the Potency was 11.2 µM (active).

For the compound `CCN1C[C@]2(COC)C(O)C[C@H](OC)[C@@]34C5C[C@]6(O)C(OC)C(O)[C@](OC(C)=O)(C5C6OC(=O)c5ccccc5)C(C(OC)C23)C14` (stereo not given in full), the “activity change, negative = inhibition” value was -0.118% (inactive).

Consider `COc1cc2c(cc1OC)[C@@H]1C(=O)c3ccc(O)c(CC=C(C)C)c3OC1CO2` (stereo not given in full), for which the “activity change, negative = inhibition” value is 11.8% (inactive).

For the compound `C1CC[C@H]([C@@]23C[C@H](C[C@H]4CCCN[C@H]42)[C@@H]2CCCCN2C3)NC1`, the “activity change, negative = inhibition” value is 9.81% (inactive).

`N#Cc1c(Cl)c(Cl)c(Cl)c(C#N)c1Cl`: the Potency was 2.51 µM (active).

As to `O=C(Nc1cccc(F)c1)N1CC[C@@]2(CCCN(C(=O)Oc3ccccc3)C2)C1`, the “activity change, negative = inhibition” value is -0.0221% (inactive).

`CC[N+](C)(CC)CCC[n+]1c(-c2ccccc2)c2cc(N)ccc2c2ccc(N)cc21`: the Potency was 3.16 µM (active).

Turning to `COc1ccc(C2Oc3c(I)c(OC)cc(OC)c3CC2O)cc1OC` (stereo not given), the “activity change, negative = inhibition” value is 12.7% (inactive).

Regarding `N[C@H](Cc1o[nH]c(=O)c1Cl)C(=O)O`, the “activity change, negative = inhibition” value is 1.57% (inactive).

These data come from PubChem BioAssay AID2551 (National Center for Advancing Translational Sciences (NCATS), 2010).
